Source: PubChem BioAssay
Calls of active or inactive are those of the source.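 How the source made its calls, unless noted: active means compound raising the membrane signal above positive-control mean plus 3 SD in both repeats, and a primary screen hit; inactive means the rest.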

Biological target: Short transient receptor potential channel 6 (Mus musculus) (UniProt Q61143)
Assay: TRPC6 opening by TRPC4 activator hits – cell-based, HEK293, membrane potential dye, duplicate, selectivity assay for TRPC4 activator project, confirmation (AID 434950;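 active means membrane potential signal rise above negative control mean plus 3 SD in both duplicates, also active in the earlier TRPC4 screen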;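 on activation: 0% = buffer only wells and 100% = acetylcholine maximal-effect wells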)
Settings: HEK293 TRPC6, membrane potential fluorescence, at 10 µM; activation: hits give high values; outcome: activation

Short transient receptor potential channel 6 (Mus musculus), sequence (Q61143 whole entry, looked up): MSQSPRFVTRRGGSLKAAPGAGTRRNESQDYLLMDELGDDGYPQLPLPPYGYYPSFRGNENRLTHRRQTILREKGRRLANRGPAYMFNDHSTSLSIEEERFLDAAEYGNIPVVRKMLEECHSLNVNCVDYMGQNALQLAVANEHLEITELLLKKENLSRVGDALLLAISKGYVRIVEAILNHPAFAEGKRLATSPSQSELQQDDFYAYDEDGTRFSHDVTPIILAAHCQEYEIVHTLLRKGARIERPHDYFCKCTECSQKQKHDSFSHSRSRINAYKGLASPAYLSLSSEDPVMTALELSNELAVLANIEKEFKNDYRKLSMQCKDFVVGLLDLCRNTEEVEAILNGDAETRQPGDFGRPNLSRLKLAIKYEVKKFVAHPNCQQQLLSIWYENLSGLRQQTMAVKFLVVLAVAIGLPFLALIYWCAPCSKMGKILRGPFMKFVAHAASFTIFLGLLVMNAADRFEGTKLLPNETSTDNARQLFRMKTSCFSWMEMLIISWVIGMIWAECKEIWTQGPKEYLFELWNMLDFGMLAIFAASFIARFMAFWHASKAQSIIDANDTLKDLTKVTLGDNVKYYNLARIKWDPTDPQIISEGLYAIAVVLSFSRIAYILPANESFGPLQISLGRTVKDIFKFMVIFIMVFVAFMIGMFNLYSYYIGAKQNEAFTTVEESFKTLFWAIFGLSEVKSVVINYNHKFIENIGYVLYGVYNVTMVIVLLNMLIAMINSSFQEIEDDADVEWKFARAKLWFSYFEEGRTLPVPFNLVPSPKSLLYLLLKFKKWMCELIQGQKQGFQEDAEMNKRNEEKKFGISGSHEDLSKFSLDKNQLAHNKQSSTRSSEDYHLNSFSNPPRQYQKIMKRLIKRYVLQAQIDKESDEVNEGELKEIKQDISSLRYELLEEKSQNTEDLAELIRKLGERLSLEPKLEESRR

Question: For `Cc1cccn2c(CNCCc3ccccn3)c(C(=O)N3CCOCC3)nc12`, which activation is on record?
Answer: 46.5% (active)

Question: Which activation does the source give for `COc1ccc(/C=N/NC(=O)C2COc3ccccc3O2)cc1OC` (stereo not drawn) here?
Answer: 45% (active)

Question: `CN(C)CCNC(=O)c1c(NC(=O)c2ccccc2)sc2c1CCCC2` was tested. Which outcome did it give?
Answer: inactive

Question: How did the activation turn out when `Cc1ccccc1N1CC(O)(c2ccccc2)[N+]2=C1SCC2` (stereo not drawn) was run?
Answer: 39% (active)

Question: How did the outcome turn out when `CC(C)Cc1ccc(CN2CCCC(NC(=O)CCn3cnnn3)C2)cc1` (stereo not drawn) was run?
Answer: inactive

Question: How did the activation turn out when `CN1CCN(Cc2nc3c(c(=O)[nH]c(=O)n3C)n2Cc2c(F)cccc2Cl)CC1` was run?
Answer: 30% (active)

Question: `O=C(CC1C(=O)NCCN1Cc1cccc(Oc2ccccc2)c1)NCCc1ccccn1` (stereo not drawn) was tested. Which outcome did it give?
Answer: inactive

Question: How did the outcome turn out when `CN(C)CCCN(C(=O)c1ccc(Cl)s1)c1nc2cc3c(cc2s1)OCO3` was run?
Answer: inactive

Question: `Cc1cc(CSC(=N)N)c(CSC(=N)N)cc1C` was tested. Which outcome did it give?
Answer: inactive

Question: Which outcome does the source give for `COC(=O)c1ccc(N2CCN(C)CC2)c(NC(=O)c2ccc(Br)o2)c1` here?
Answer: inactive

Question: How did the activation turn out when `CCc1cc(OCCN(C)C)ccc1Cl` was run?
Answer: 39.5% (active)

Question: With `C=CCn1c(/N=C/c2ccc(N(C)C)cc2)nc2ccccc21` as the molecule, how does the activation read?
Answer: 159% (active)

Question: Which outcome does the source give for `CCC1CCCCN1S(=O)(=O)c1ccc(C(=O)N(CCCN(C)C)c2nc3cc4c(cc3s2)OCO4)cc1` (stereo not drawn) here?
Answer: inactive

Question: For `CCn1c(CN2CCN(Cc3ccc(C)cc3)C(CCO)C2)nc2ccccc21` (stereo not drawn), which activation is on record?
Answer: 61.5% (active)

Question: Which activation does the source give for `O=C(NCc1ccccc1)C1=C[C@@H](C2CCCCC2)C[C@@H](OCc2ccc(CO)cc2)O1` here?
Answer: 30.5% (active)

Question: For `CCN1CCCC1CNS(=O)(=O)c1c(C)cc(C)cc1C` (stereo not drawn), which activation is on record?
Answer: 61.5% (active)

Question: For `CSc1ccc(C(=O)NCC(c2ccco2)N(C)C)cc1[N+](=O)[O-]` (stereo not drawn), which outcome is on record?
Answer: inactive

Question: For `Cc1ccc2nc(N(CCCN(C)C)C(=O)c3ccc(S(=O)(=O)N4CCc5ccccc5C4)cc3)sc2c1`, which outcome is on record?
Answer: inactive

Question: `COc1ccccc1/C=C/CN1CCCC(CCC(=O)NCc2ccc(F)c(F)c2)C1` (stereo not drawn) was tested. Which activation did it give?
Answer: 43.5% (active)

Question: Which activation does the source give for `CC[C@@H](C)[C@H](CNC)NC[C@@H](Cc1cccc2ccccc12)NCCc1cccc(C(F)(F)F)c1` here?
Answer: 29% (active)

Question: `CC(C)C1CC(CCNCc2ccc(N(C)C)cc2)(c2ccccc2)CCO1` (stereo not drawn) was tested. Which activation did it give?
Answer: 29% (active)

Question: Which activation does the source give for `Clc1cc(Cl)cc(C2=NC(Cc3ccccc3)CO2)c1` (stereo not drawn) here?
Answer: 25% (active)

Question: For `O=C(NCCc1cnc[nH]1)c1ccc(-c2ccccc2)cc1`, which activation is on record?
Answer: 59% (active)

Question: How did the activation turn out when `COCC1CCN(Cc2cn(-c3ccccc3F)nc2-c2cc(C)sc2C)CC1` was run?
Answer: 69.5% (active)

Question: With `Cc1cc(C)cc(NC(=S)N2CCN(c3ncc(C(F)(F)F)cc3Cl)CC2)c1` as the molecule, how does the activation read?
Answer: 25% (active)

Question: With `CC(C)C1CC(CCNCc2ccc3c(c2)OCO3)(c2ccccc2)CCO1` (stereo not drawn) as the molecule, how does the activation read?
Answer: 64% (active)

Question: `Cc1ccc(CNC(=O)C2CCCN(Cc3cnn(-c4ccccc4)c3-n3cccc3)C2)cc1` (stereo not drawn) was tested. Which activation did it give?
Answer: 46% (active)

Question: With `CN1CCN(c2ccc(NC(=O)COc3cccc4ccccc34)cc2)CC1` as the molecule, how does the outcome read?
Answer: inactive

Question: For `COc1ccc(CSCCN)cc1Cl`, which outcome is on record?
Answer: inactive

Question: With `Cc1csc2c(N3CCN(C(=O)Nc4ccccc4)CC3)ncnc12` as the molecule, how does the outcome read?
Answer: inactive

Question: How did the activation turn out when `CCOC(=O)C1(Cc2ccccc2)CCN(Cc2cn[nH]c2-c2ccccc2)CC1` was run?
Answer: 76% (active)

Question: Which outcome does the source give for `CCOc1ccccc1C1CC(c2ccc(Cl)cc2)Nc2nc(N)nn21` (stereo not drawn) here?
Answer: inactive

Question: How did the activation turn out when `O=C(c1sc2ccccc2c1Cl)N(Cc1ccccc1)C1CCS(=O)(=O)C1` (stereo not drawn) was run?
Answer: 36% (active)

Question: With `Cc1ccc(C)c(-n2cc(CNCCCn3cccn3)c(-c3ccccc3)n2)c1` as the molecule, how does the activation read?
Answer: 48.5% (active)

Question: With `NC(=O)C1CCCN(CCc2ccccc2)C1` (stereo not drawn) as the molecule, how does the outcome read?
Answer: inactive

Question: For `CCn1c(=O)c(C(=O)NNC(=O)c2ccccc2F)c(O)c2ccccc21`, which outcome is on record?
Answer: inactive

Question: How did the activation turn out when `O=C(NCc1ccccc1)C1=C[C@H](c2ccccc2)C[C@H](OCc2ccc(CO)cc2)O1` was run?
Answer: 27% (active)

Question: For `O=C(CC1C(=O)NCCN1Cc1ccccc1C(F)(F)F)NCCc1ccccn1` (stereo not drawn), which outcome is on record?
Answer: inactive

Question: Which outcome does the source give for `CCn1c(N2CCN(S(=O)(=O)CC)CC2)nc2ccccc21` here?
Answer: inactive

Biological target: Short transient receptor potential channel 6 (Mus musculus) (UniProt Q61143)
Assay: positive modulators of mouse TRPC6 channel – HEK293 cells, membrane potential dye, duplicate, selectivity assay for TRPC4 potentiator project, confirmation (AID 434952)
Settings: HEK293 TRPC6, membrane potential dye fluorescence, at 10 µM, maximal acetylcholine added after compound; hits give high values

Question: Which outcome does the source give for `Cc1cccn2c(CNCCc3ccccn3)c(C(=O)N3CCOCC3)nc12` here?
Answer: inactive

Question: How did the outcome turn out when `COc1ccc(/C=N/NC(=O)C2COc3ccccc3O2)cc1OC` (stereo not drawn) was run?
Answer: inactive

Question: `CN(C)CCNC(=O)c1c(NC(=O)c2ccccc2)sc2c1CCCC2` was tested. Which outcome did it give?
Answer: inactive

Question: Which outcome does the source give for `Cc1ccccc1N1CC(O)(c2ccccc2)[N+]2=C1SCC2` (stereo not drawn) here?
Answer: inactive

Question: For `CC(C)Cc1ccc(CN2CCCC(NC(=O)CCn3cnnn3)C2)cc1` (stereo not drawn), which outcome is on record?
Answer: inactive

Question: `CN1CCN(Cc2nc3c(c(=O)[nH]c(=O)n3C)n2Cc2c(F)cccc2Cl)CC1` was tested. Which outcome did it give?
Answer: inactive

Question: `O=C(CC1C(=O)NCCN1Cc1cccc(Oc2ccccc2)c1)NCCc1ccccn1` (stereo not drawn) was tested. Which outcome did it give?
Answer: inactive

Question: For `CN(C)CCCN(C(=O)c1ccc(Cl)s1)c1nc2cc3c(cc2s1)OCO3`, which outcome is on record?
Answer: inactive

Question: With `Cc1cc(CSC(=N)N)c(CSC(=N)N)cc1C` as the molecule, how does the outcome read?
Answer: inactive

Question: `COC(=O)c1ccc(N2CCN(C)CC2)c(NC(=O)c2ccc(Br)o2)c1` was tested. Which outcome did it give?
Answer: inactive

Question: Which outcome does the source give for `CCc1cc(OCCN(C)C)ccc1Cl` here?
Answer: inactive

Question: `C=CCn1c(/N=C/c2ccc(N(C)C)cc2)nc2ccccc21` was tested. Which outcome did it give?
Answer: inactive

Question: `CCC1CCCCN1S(=O)(=O)c1ccc(C(=O)N(CCCN(C)C)c2nc3cc4c(cc3s2)OCO4)cc1` (stereo not drawn) was tested. Which outcome did it give?
Answer: inactive

Question: `CCn1c(CN2CCN(Cc3ccc(C)cc3)C(CCO)C2)nc2ccccc21` (stereo not drawn) was tested. Which outcome did it give?
Answer: inactive

Question: With `O=C(NCc1ccccc1)C1=C[C@@H](C2CCCCC2)C[C@@H](OCc2ccc(CO)cc2)O1` as the molecule, how does the outcome read?
Answer: inactive

Question: `CCN1CCCC1CNS(=O)(=O)c1c(C)cc(C)cc1C` (stereo not drawn) was tested. Which outcome did it give?
Answer: inactive

Question: `CSc1ccc(C(=O)NCC(c2ccco2)N(C)C)cc1[N+](=O)[O-]` (stereo not drawn) was tested. Which outcome did it give?
Answer: inactive

Question: `Cc1ccc2nc(N(CCCN(C)C)C(=O)c3ccc(S(=O)(=O)N4CCc5ccccc5C4)cc3)sc2c1` was tested. Which outcome did it give?
Answer: inactive

Question: With `COc1ccccc1/C=C/CN1CCCC(CCC(=O)NCc2ccc(F)c(F)c2)C1` (stereo not drawn) as the molecule, how does the outcome read?
Answer: inactive

Question: Which outcome does the source give for `CC[C@@H](C)[C@H](CNC)NC[C@@H](Cc1cccc2ccccc12)NCCc1cccc(C(F)(F)F)c1` here?
Answer: inactive

Question: How did the outcome turn out when `CC(C)C1CC(CCNCc2ccc(N(C)C)cc2)(c2ccccc2)CCO1` (stereo not drawn) was run?
Answer: inactive

Question: Which outcome does the source give for `Clc1cc(Cl)cc(C2=NC(Cc3ccccc3)CO2)c1` (stereo not drawn) here?
Answer: inactive

Question: `O=C(NCCc1cnc[nH]1)c1ccc(-c2ccccc2)cc1` was tested. Which outcome did it give?
Answer: inactive

Question: Which outcome does the source give for `COCC1CCN(Cc2cn(-c3ccccc3F)nc2-c2cc(C)sc2C)CC1` here?
Answer: inactive

Question: With `Cc1cc(C)cc(NC(=S)N2CCN(c3ncc(C(F)(F)F)cc3Cl)CC2)c1` as the molecule, how does the outcome read?
Answer: inactive

Question: `CC(C)C1CC(CCNCc2ccc3c(c2)OCO3)(c2ccccc2)CCO1` (stereo not drawn) was tested. Which outcome did it give?
Answer: inactive

Question: Which outcome does the source give for `Cc1ccc(CNC(=O)C2CCCN(Cc3cnn(-c4ccccc4)c3-n3cccc3)C2)cc1` (stereo not drawn) here?
Answer: inactive

Question: Which outcome does the source give for `CN1CCN(c2ccc(NC(=O)COc3cccc4ccccc34)cc2)CC1` here?
Answer: inactive

Question: With `COc1ccc(CSCCN)cc1Cl` as the molecule, how does the outcome read?
Answer: inactive

Question: For `Cc1csc2c(N3CCN(C(=O)Nc4ccccc4)CC3)ncnc12`, which outcome is on record?
Answer: inactive

Question: `CCOC(=O)C1(Cc2ccccc2)CCN(Cc2cn[nH]c2-c2ccccc2)CC1` was tested. Which outcome did it give?
Answer: inactive

Question: With `CCOc1ccccc1C1CC(c2ccc(Cl)cc2)Nc2nc(N)nn21` (stereo not drawn) as the molecule, how does the outcome read?
Answer: inactive

Question: `O=C(c1sc2ccccc2c1Cl)N(Cc1ccccc1)C1CCS(=O)(=O)C1` (stereo not drawn) was tested. Which outcome did it give?
Answer: inactive

Question: For `Cc1ccc(C)c(-n2cc(CNCCCn3cccn3)c(-c3ccccc3)n2)c1`, which outcome is on record?
Answer: inactive

Question: With `NC(=O)C1CCCN(CCc2ccccc2)C1` (stereo not drawn) as the molecule, how does the outcome read?
Answer: inactive

Question: How did the outcome turn out when `CCn1c(=O)c(C(=O)NNC(=O)c2ccccc2F)c(O)c2ccccc21` was run?
Answer: inactive

Question: With `O=C(NCc1ccccc1)C1=C[C@H](c2ccccc2)C[C@H](OCc2ccc(CO)cc2)O1` as the molecule, how does the outcome read?
Answer: inactive

Question: For `O=C(CC1C(=O)NCCN1Cc1ccccc1C(F)(F)F)NCCc1ccccn1` (stereo not drawn), which outcome is on record?
Answer: inactive

Question: With `CCn1c(N2CCN(S(=O)(=O)CC)CC2)nc2ccccc21` as the molecule, how does the outcome read?
Answer: inactive
